Test results published in PubChem BioAssay (NCATS).
Records with an inconclusive call do not appear. Activity calls are given as the source filed them. The call rests on the fitted dose curve; in most records, active means well fitted curve in the direction sought with a large enough effect; inconclusive means small, poorly fitted or top-dose-only effect, or another doubt; inactive means no such curve, though single readings can be large; an effect the other way counts as inactive or inconclusive.

How the values were obtained:
[1] = target: Glutathione peroxidase 1 (Homo sapiens) (UniProt P07203); test: Primary qHTS Assay for Inhibitors of Recombinant Selenoprotein Glutathione Peroxidase 1 (GPX1) (AID 1845191); further: nearly all actives have a fitted effect of over 65% in size; on activity, negative = inhibition: on the % scale 0 is the no-effect control and ±100 the full control effect
Summary of the method: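 NADPH consumption tracked by fluorescence at 340/450 nm between t=0 and t=15 min, room temperature. Final mix: 10 nM GPX1, 100 nM glutathione reductase, 1 mM GSH, 0.5 mM NADPH, 0.5 mM cumene hydroperoxide, 0.01% BSA; 30 min compound–enzyme preincubation.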

[2] = target: Phospholipid hydroperoxide glutathione peroxidase GPX4 (Homo sapiens) (UniProt P36969); test: Primary qHTS Assay for Inhibitors of Recombinant Selenoprotein Glutathione Peroxidase 4 (GPX4) (AID 1845192); further: nearly all actives have a fitted effect of over 65% in size; on activity change, negative = inhibition: series mostly up to about 50 µM; on the % scale 0 is the no-effect control and ±100 the full control effect
Summary of the method: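 NADPH consumption followed by fluorescence at 340/450 nm, t=0 and after 15 min at room temperature. Reaction started with cumene hydroperoxide (0.5 mM final) after 30 min compound–GPX4 preincubation; final 200 nM GPX4, 100 nM GR, 1 mM GSH, 0.5 mM NADPH.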

[3] = target: Luciferin 4-monooxygenase (Photinus pyralis) (UniProt P08659); test: Primary firefly luciferase (FLuc) qHTS assay for identification of artifact compounds. (AID 1845220); further: nearly all actives have a fitted effect of over 60% in size;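 on activity change, negative = inhibition: series mostly up to about 54 µM; plate controls were DMSO vehicle for no effect and no enzyme for full effect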
Summary of the method: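 Compounds sat 15 min at room temperature with 10 uM luciferin and 10 uM ATP (pH 7.6 Tris acetate). Firefly luciferase (10 nM final) was then added, and luminescence was read 5 min later. Data normalized to no-enzyme and DMSO controls were Hill-fitted.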

[4] = Primary fluorescence-based thiol-reactive (MSTI) qHTS assay for identification of artifact compounds. (AID 1845221); further: nearly all actives have a fitted effect of over 65% in size; further: potency means the concentration at half of the fitted maximal effect;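 on activity change, negative = thiol reactive: series mostly up to about 54 µM; thiol-reactive compounds lower the probe fluorescence signal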
Summary of the method: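 Reactivity toward the thiol probe MSTI (4 uM) is scored by fluorescence at Ex/Em 525/598 nm after 1 h at room temperature. Acetyl-MSTI and MSTI define the activity scale.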

[5] = tested on: Nanoluciferase (engineered Oplophorus gracilirostris luciferase); test: Primary Nanoluciferase (NLuc) qHTS assay for identification of artifact compounds. (AID 1845222);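 further: series mostly up to about 54 µM; 0% = DMSO and -100% = no enzyme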
Summary of the method: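 Luminescence from secreted NLuc (filtered, 1:55-diluted S16 cell medium) read 5 min after Nano-Glo substrate; compounds preincubated 15 min, RT. Hill fits of inhibition normalized to DMSO and no-enzyme.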

[6] = Primary redox qHTS assay for identification of artifact compounds. (AID 1845223);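 further: 0% = DMSO and 100% = reference compound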
Summary of the method: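 Redox-cycling detection via DTT (250 uM final) oxidation coupled to Amplex Red (25 uM)/HRP (250 mU/mL) in HBSS. 15 min preincubation plus 30 min after DTT, room temperature. Ex/Em 525/598 nm; 4-parameter Hill fit against DMSO and 10 uM DA3003.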

Sequence of Phospholipid hydroperoxide glutathione peroxidase GPX4 (Homo sapiens) (P36969 whole entry, looked up): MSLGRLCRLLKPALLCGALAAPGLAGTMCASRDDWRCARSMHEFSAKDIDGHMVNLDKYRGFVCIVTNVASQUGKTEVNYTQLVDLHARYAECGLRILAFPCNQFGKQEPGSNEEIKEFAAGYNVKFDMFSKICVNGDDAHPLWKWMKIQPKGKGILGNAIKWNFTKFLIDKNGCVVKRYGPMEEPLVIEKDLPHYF
Sequence of Glutathione peroxidase 1 (Homo sapiens) (P07203 whole entry, looked up): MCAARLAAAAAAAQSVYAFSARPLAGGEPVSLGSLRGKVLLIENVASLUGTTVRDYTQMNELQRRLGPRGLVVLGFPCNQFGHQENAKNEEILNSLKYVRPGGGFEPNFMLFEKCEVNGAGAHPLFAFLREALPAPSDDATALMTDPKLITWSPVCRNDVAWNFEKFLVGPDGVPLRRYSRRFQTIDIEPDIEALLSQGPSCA

COC1/C=C/C(C)(O)C(SCC(N)C(=O)O)CC(=O)OC(C)C(C)CC/C=C/1C (configuration not stated)
inactive: Potency [1] | Potency [2] | Potency [3] | Potency [4] | Potency [5] | Potency [6]

COc1ncc2cc(C(=O)Nc3cc(C(=O)NCc4cccc(Cl)c4)ccc3Cl)c(=O)[nH]c2n1
inactive: Potency [1] | Potency [2] | Potency [3] | Potency [4] | Potency [5] | Potency [6]

CN[C@@H]1[C@H](O[C@H]2[C@H](O[C@@H]3[C@@H](O)[C@H](O)[C@@H](N=C(N)N)[C@H](O)[C@H]3N=C(N)N)O[C@@H](C)[C@]2(O)C=O)O[C@@H](CO)[C@H](O)[C@H]1O
inactive: Potency [1] | Potency [2] | Potency [3] | Potency [4] | Potency [5] | Potency [6]

CCCCNc1ccc(-c2ccc(CN3CCOCC3)cn2)c(NC2CCC(O)CC2)c1 (configuration not stated)
inactive: Potency [1] | Potency [2] | Potency [3] | Potency [4] | Potency [5] | Potency [6]

C[C@H](O)[C@H](O)/C=C/c1cccc(O)c1CO
inactive: Potency [1] | Potency [2] | Potency [3] | Potency [4] | Potency [5] | Potency [6]

Fc1ccc2nc(CCC#Cc3ccccn3)cn2c1
inactive: Potency [1] | Potency [2] | Potency [3] | Potency [4] | Potency [5] | Potency [6]

CCOC(=O)Nc1cc(-c2ccc(C)c(NS(C)(=O)=O)c2)nn2c(C)nnc12
inactive: Potency [1] | Potency [2] | Potency [3] | Potency [4] | Potency [5] | Potency [6]

NC(=O)c1cccc(-c2cc(OC(=O)NC3CCCCC3)ccc2O)c1
inactive: Potency [1] | Potency [2] | Potency [3] | Potency [4] | Potency [5] | Potency [6]

COc1c2ccoc2cc2oc(CO[C@@H]3O[C@H](CO)[C@@H](O)[C@H](O)[C@H]3O)cc(=O)c12
inactive: Potency [1] | Potency [2] | Potency [3] | Potency [4] | Potency [5] | Potency [6]

CC1=CC(=O)C2C(C)(C)CCC[C@]2(C)[C@H]1CO (some centres not stated)
inactive: Potency [1] | Potency [2] | Potency [3] | Potency [4] | Potency [5] | Potency [6]

CSc1ccc(C(=O)N[C@@H]2CCCC[C@@H]2NC(=O)CNC(=O)c2cc(C(F)(F)F)ccc2NC(=O)NC(C)C)cc1
inactive: Potency [1] | Potency [2] | Potency [3] | Potency [4] | Potency [5] | Potency [6]

C=C(C(=O)OC)C1C(O)CC2(C)C(=O)CCC(O)(CO)C2C1O (configuration not stated)
inactive: Potency [1] | Potency [2] | Potency [3] | Potency [4] | Potency [5] | Potency [6]

C/C1=C\C[C@]2(C)C(=O)C(O)=C([C@H](C)CO)[C@H]2C/C=C(\C)[C@@H](O)CC/C(C)=C/CC1
inactive: Potency [1] | Potency [2] | Potency [3] | Potency [4] | Potency [5] | Potency [6]

Cn1c(=O)n(-c2ccc(C(C)(C)C#N)cc2)c2c3cc(C#Cc4cccnc4)ccc3ncc21
inactive: Potency [1] | Potency [2] | Potency [3] | Potency [4] | Potency [5] | Potency [6]

CC(C)(C)OC(=O)N1CCC(OCc2nc(-c3ccncc3)no2)CC1
inactive: Potency [1] | Potency [2] | Potency [3] | Potency [4] | Potency [5] | Potency [6]

CC1=CC(=O)C2(OC3OC(C)C(O)C(OC(=O)/C=C/c4ccccc4)C3O)C=COC(OC3OC(CO)C(O)C(O)C3O)C12 (configuration not stated)
inactive: Potency [1] | Potency [2] | Potency [3] | Potency [5] | Potency [6]
active: Potency [4] 1.41 µM

CC(=O)N[C@@H](CCCCN)C(=O)N(C)[C@@H](CC(C)C)C(=O)N[C@H](C(=O)N(C)[C@@H](Cc1ccccc1)C(=O)N[C@H](Cc1ccccc1)C(N)=O)C(C)C
inactive: activity, negative = inhibition [1] 0.986% [at 4.49 µM] | outcome [2] inactive [at 4.52 µM] | activity change, negative = inhibition [3] 1.94% [at 6.45 µM] | activity change, negative = thiol reactive [4] 50.7% [at 6.41 µM] | activity, negative = inhibition [5] 2.14% [at 6.45 µM] | redox activity (% of DA3003) [6] -1.23% [at 6.41 µM]

COc1ccccc1Oc1ccc(N(Cc2cccnc2)S(=O)(=O)CC(F)(F)F)cc1
inactive: Potency [1] | Potency [2] | Potency [3] | Potency [4] | Potency [5] | Potency [6]

CC1CC2OC3(OC2C(C)(C)O)C1C1(C)CCC24CC25CCC(O[C@@H]2OC[C@@H](O)[C@H](O)[C@H]2O)C(C)(C)C5CC=C4C1(C)C3O (some centres not stated)
inactive: Potency [1] | Potency [2] | Potency [3] | Potency [4] | Potency [5] | Potency [6]

CC1=C2C(O)C(=O)OC(c3ccoc3)C2(C)CCC1O (configuration not stated)
inactive: Potency [1] | Potency [2] | Potency [3] | Potency [4] | Potency [5] | Potency [6]

COc1ccc(-c2nc(-c3ccc(-c4cccc(Cl)c4)o3)[nH]c2-c2ccc(OC)cc2)cc1
active: Potency [4] 4.23 µM
inactive: Potency [1] | Potency [2] | Potency [3] | Potency [5] | Potency [6]

CC1(C)CC[C@]2(C(=O)O[C@@H]3O[C@H](CO)[C@@H](O)[C@H](O)[C@H]3O)CC[C@]3(C)C(=CCC4[C@@]5(C)CC[C@H](O[C@@H]6O[C@H](C(=O)O)[C@@H](O)[C@H](O)[C@H]6O)C(C)(C)C5CC[C@]43C)C2C1 (some centres not stated)
inactive: Potency [1] | Potency [2] | activity change, negative = inhibition [3] 0.101% [at 11.6 µM] | activity change, negative = thiol reactive [4] 258% [at 11.5 µM] | activity, negative = inhibition [5] 3.65% [at 11.6 µM] | redox activity (% of DA3003) [6] 15.1% [at 11.5 µM]
